The campaign covered roughly 330,000 compounds. About 1,100 (0.33%) were called active. This is one part of a sample in which actives are shown more often than they occur. No stated cut-off is given here; in the data, active means inhibition above about 35%; inactive means the rest.

The assay can be described thus: inhibitors of PMA/ionomycin-induced NF-kB reporter, 697 cells, primary screen, B-cell NF-kB inhibitor project, cell-based, luminescence, uHTS (AID 435022). Particulars: 697 B-cell NF-kB luciferase reporter, 16 h, at 4 µM, hits give high values. On the technique in general: Reporter assays use an easily measured gene product as a stand-in for the process of interest.
What is called inhibition is the change of the read-out against control, counted positive when it falls. With `CCCCCCCCCCCCn1ccc(=N)cc1`, the inhibition is 90.6% (active).

`COC(=O)COc1cc(C)cc2oc(=O)c3c(c12)CCCC3`: the inhibition was 13.3% (inactive).

`CN1C2C=C(N(C(=O)c3ccc(Cl)cc3)c3ccccc3)CC1CC2` (stereo not given): the inhibition is -2.33% (inactive).

Turning to `CCOc1ccc(C2SCC(=O)Nc3c2c(C)nn3C2CCOC(C)(C)C2)cc1` (stereo not given), the inhibition is 24.3% (inactive).

With `COc1cc(-n2c(=S)[nH]c3ccc(C)cc3c2=O)c(Cl)cc1Cl`, the inhibition is -21.6% (inactive).

(Values after PubChem BioAssay AID435022 (Sanford-Burnham Center for Chemical Genomics, 2010).)
